Results on 34 compounds are retold here after PubChem BioAssay (NCATS).

The nature of test [1]: Confirmatory qHTS for VERO E6 Cytotoxicity Assay: Counterscreen for SARS-CoV-2 CPE Assay (AID 1508605). For activity change, negative = cytotoxic: % is set by controls: 0 for no effect and ±100 for the full control effect. Note: nearly all actives have a fitted effect of over 60% in size. Note: potency is the fitted concentration of half-maximal effect.
A short description of test [2]: Confirmatory qHTS for activators (rescue) of SARS-CoV-2 Cytopathic Effect (CPE) (AID 1508606; note: nearly all actives have a fitted effect of over 70% in size; note: potency is the fitted concentration of half-maximal effect). (qHTS replaces the single test concentration by a dilution series.)
Test [3] in a line: Confirmatory qHTS to identify inhibitors of SARS-CoV-2 cell entry (AID 1645844). Note: potency is the fitted concentration of half-maximal effect; nearly all actives have a fitted effect of over 45% in size. Summed up:
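HEK293-ACE2 cells (Expi293F stably expressing human ACE2) were pretreated with compounds for 1 hr at 37C, then infected with MLV-based particles carrying Wuhan-Hu-1 spike (C-terminal 19-aa truncation). Luciferase luminescence read after 48 hr; normalized to spike PP (100%) and bald PP (0%).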

A short description of test [4]: Cytotoxicity counterscreen for inhibitors of SARS-CoV-2 cell entry (AID 1645845). Note: nearly all actives have a fitted effect of over 50% in size. Note: potency is the fitted concentration of half-maximal effect. As to conditions: outcome: dose series up to 57.1 µM unless noted. Summed up:
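Expi293F/hACE2 cells seeded overnight; cpd pin-transferred in DMSO, 1 h preincubation, + media, 48 h 37 C 5% CO2; ATPLite 1step luminescence; normalized to cells and no cells.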

The nature of test [5]: VSVG counterscreen qHTS to identify inhibitors of SARS-CoV-2 cell entry (AID 1645847). Note: potency is the fitted concentration of half-maximal effect; nearly all actives have a fitted effect of over 65% in size. Summed up: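 HEK293-ACE2 cells (Expi293F, human ACE2) pretreated 1 h with compound, then infected with MLV-based VSV-G pseudotyped particles for 48 h at 37 C; luciferase luminescence normalized to VSV-G PP and bald PP wells.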
In general terms: Counterscreens check selectivity or assay interference.

A short description of test [6]: Primary qHTS to identify inhibitors of SARS-CoV-2 cell entry (AID 1645846). Note: nearly all actives have a fitted effect of over 45% in size. The following applies: SARS-CoV-2 pseudovirus cell entry assay, luminescence; activity change, negative = inhibition: at 57.1 µM (top of the series) unless noted. The gist of the method:
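HEK293 cells stably expressing human ACE2, pre-treated 1 h with compound, then infected with MLV particles pseudotyped with Wuhan-Hu-1 spike (C-terminal 19-aa truncation). Luciferase luminescence after 48 h at 37 °C, normalised to spike PP and bald PP.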

Inconclusive results are not listed. Activity calls are given as the source filed them. Calls come from the whole dose curve.

In the case of `CC[C@H](NC(=O)[C@H](CS(=O)(=O)CC1CC1)N[C@@H](c1ccc(F)cc1)C(F)(F)F)C(=O)C(=O)NC1CC1`, the Potency result in test [1] and in test [4] was “inactive” in each case. For the same compound, the Potency is 0.112 µM (active) in test [2], 1.08 µM (active) in test [3] and 10.8 µM (active) in test [5].
Turning to `Cc1nc(C)c(CN2CCN(C(c3ccc(F)cc3)c3ccc(F)cc3)CC2)nc1C`, the Potency entry in test [1] and in test [4] was “inactive” in each case.
Regarding `Cc1ncc(NC(=O)c2ccc(CN3CCN(C)CC3)c(C(F)(F)F)c2)cc1Nc1nccc(-c2cccnc2)n1`, in test [1], the Potency entry was “inactive”. In test [2], the Potency was 10 µM (active).
In the same order, the values of `COc1ccc(NC(=O)c2ccc(-c3ccc(-c4nnc(C)o4)cc3C)cc2)cc1N1CCN(C)CC1` are “inactive” and 6.31 µM (active).
`Cc1cnc(NC(=O)c2cc(S(=O)(=O)N(C)C)ccc2N2CCCC2)s1`: the Potency entry in test [1] is “inactive”. Further, in test [2], the Potency was 2.82 µM (active).
In the same order, the values of `CC/C(=C(/CC)c1ccc(O)c(CN(CC)CC)c1)c1ccc(O)c(CN(CC)CC)c1` are “inactive” and 8.91 µM (active).
As to `Cc1ccc(NCCN(C)CCNc2ccnc3cc(Cl)ccc23)c2c(=O)c3ccccc3sc12`, the Potency result in test [1] and in test [2] was “inactive” in each case.
On to `COCCNCc1ccc(-c2cc3nccc(Oc4ccc(NC(=O)C5(C(=O)Nc6ccc(F)cc6)CC5)cc4F)c3s2)nc1`, for which, in test [1], the Potency is 5.01 µM (active). Also, the Potency result in test [4] is “inactive”. Moreover, the activity change, negative = inhibition in test [6] is -25.9%.
With `Fc1ccc2c(CCNCc3cccc(OCC(F)(F)C(F)F)c3)c[nH]c2c1`, in test [1], the Potency entry was “inactive”. Besides, the Potency in test [2] is 10 µM (active).
As for `CCCN1CCN(c2ccc(C(=O)NC3(C(=O)NCC#N)CCCCC3)cc2)CC1`, the Potency result in test [1] and in test [4] was “inactive” throughout. For the same compound, the Potency in test [2] was 1 µM (active).
In the case of `O=C1NC(=O)/C(=C\c2ccc(-c3ccc(F)cc3)o2)S1`, the Potency result in test [1], in test [4] and in test [6] was “inactive” in each case.
On to `CCCC[C@@H](C=O)NC(=O)[C@H](CC(C)C)NC(=O)OCc1ccccc1`, for which the Potency result in test [1] and in test [4] was “inactive” each time. Moreover, the Potency in test [2] is 0.355 µM (active); in test [3], 1.08 µM (active). Besides, in test [6], the activity change, negative = inhibition was -89.9%.
For the compound `C=CC(=O)N[C@H]1CCOC[C@H]1Nc1ncc2cc(-c3c(Cl)c(OC)cc(OC)c3Cl)ccc2n1`, the Potency entry in test [1] and in test [4] was “inactive” each time.
Turning to `Cc1cccc(/C=N/Nc2cc(N3CCOCC3)nc(OCCc3ccccn3)n2)c1`, the activity change, negative = cytotoxic in test [1] is -20.4% [at 1.7 µM] (inactive). For the same compound, the Potency in test [2] is 0.0142 µM (active); in test [3], 0.0764 µM (active); in test [5], 7.64 µM (active). Also, the activity change, negative = inhibition in test [6] is -96.7%.
For `C/C(=N\NC(=O)c1cccc(S(=O)(=O)N2CCOCC2)c1)c1cc(Cl)ccc1O`, the Potency in test [1] is 1 µM (active). For the same compound, the Potency entry in test [4] was “inactive”.
For `Cn1cc(-c2ccc(-c3cncc(Cl)c3N3CCC4(CCNC4=O)CC3)cc2)cn1`, the Potency entry in test [1] and in test [4] was “inactive” each time.
For `Cc1cc(C)c(CNC(=O)c2cc(-c3ccc(N4CCN(C)CC4)nc3)cc3c2c(C)cn3C(C)C)c(=O)[nH]1`, the Potency result in test [1] and in test [4] was “inactive” throughout. In addition, the Potency in test [2] is 10 µM (active); in test [3], 27.1 µM (active). Moreover, in test [6], the activity change, negative = inhibition is -89.9%.
`CN1CCN(c2ccc(C(=O)Nc3n[nH]c4ccc(Cc5cc(F)cc(F)c5)cc34)c(NC3CCOCC3)c2)CC1`: the Potency in test [1] was 3.55 µM (active); in test [4], 31.6 µM (active). For the same compound, the Potency result in test [2] is “inactive”.
Turning to `CN(C)CCN(Cc1ccc(-c2ccc(CNCCc3ccccc3)cc2)cc1)C(=O)CCC1CCCC1`, the Potency in test [1] is 3.98 µM (active). Besides, in test [2], the Potency result is “inactive”.
As to `C=CC(C)(C)c1[nH]c2ccccc2c1C1=C(O)C(=O)C(c2c[nH]c3c(CC=C(C)C)cccc23)=C(O)C1=O`, in test [1], the Potency is 3.98 µM (active). The Potency result in test [2] is “inactive”.
As to `COc1cc(NC(=O)Nc2cccc(CNC(=O)O[C@H]3CCOC3)c2)ccc1-c1cnco1`, the Potency result in test [1] and in test [2] was “inactive” throughout.
`O=C(NCc1ccccc1)[C@H](Cc1ccccc1)NC(=O)[C@H]1O[C@@H]1C(=O)NCCc1ccc(O)cc1`: the Potency result in test [1] and in test [4] was “inactive” in each case. The Potency in test [2] was 0.141 µM (active); in test [3] it was 1.36 µM (active).
Turning to `CNCc1ccc(-c2cc(-c3nc(-c4ccc(S(=O)(=O)C(C)C)cc4)cnc3N)on2)cc1`, the Potency in test [1] is 11.2 µM (active); in test [2], 1.78 µM (active). In test [4], the Potency result is “inactive”.
Consider `Cc1cc2cc(Oc3ccnc(Nc4cccc(CS(=O)(=O)NCCN(C)C)c4)n3)ccc2[nH]1`, for which the Potency in test [1] was 11.2 µM (active). Also, the Potency result in test [2] was “inactive”.
In the case of `CN(C)CCN(Cc1ccccc1)C(=O)c1cc(-c2ccc(F)cc2)n2nc(C(C)(C)C)cc2n1`, the Potency result in test [1] and in test [2] was “inactive” in each case.
For `CCC(CC)COC(=O)[C@H](C)N[P@](=O)(OC[C@H]1O[C@@](C#N)(c2ccc3c(N)ncnn23)[C@H](O)[C@@H]1O)Oc1ccccc1`, the Potency entry in test [1] was “inactive”. Moreover, the Potency in test [2] was 10 µM (active).
As to `Nc1ncnc2c1c(-c1ccc(Oc3ccccc3)cc1)nn2[C@@H]1CCCNC1`, the Potency in test [1] was 8.91 µM (active). Besides, in test [2], the Potency entry is “inactive”.
On to `CN(C)c1nc(NC2CCC(NCCc3ccc(Br)cc3OC(F)(F)F)CC2)nc2ccccc12` (stereo not drawn), for which, in test [1], the Potency is 3.98 µM (active). For the same compound, in test [2], the Potency result is “inactive”.
Consider `CONC(=O)Nc1ccc(-c2sc3c(c2CN(C)Cc2ccccc2)c(=O)n(-c2ccccc2)c(=O)n3Cc2c(F)cccc2F)cc1`, for which the Potency result in test [1], in test [2] and in test [4] was “inactive” throughout.
Take `CC1(C)CC[C@]23CO[C@@]4(CCC5[C@@]6(C)CC[C@H](O[C@@H]7OC[C@H](O[C@@H]8O[C@H](CO)[C@@H](O)[C@H](O)[C@H]8O[C@@H]8OC[C@@H](O)[C@H](O)[C@H]8O)[C@H](O)[C@H]7O[C@@H]7O[C@H](CO)[C@@H](O)[C@H](O)[C@H]7O)[C@@](C)(CO)C6CC[C@@]5(C)[C@]4(C)C[C@H]2O)[C@@H]3C1` (stereo partly drawn): the Potency in test [1] was 3.03 µM (active). Also, the Potency result in test [2] is “inactive”.
The like results for `COc1ccccc1N1CCN(CC[C@@](C)(C(=O)C2CCCCC2)c2ccccc2)CC1` were, in that order, “inactive” and 10 µM (active).
Regarding `CCOc1ccc(-c2nc(-c3cccc4c3CCC4NCCO)no2)cc1OCC` (stereo not drawn), the Potency entry in test [1] was “inactive”. Moreover, the Potency in test [2] was 11.2 µM (active).
In the case of `O=C1c2ccccc2-c2nc3nnnn3nc21` (tested in a mixture with another compound), the Potency in test [1] is 1.12 µM (active). For the same compound, in test [2], the Potency result is “inactive”.
For `C[C@@H]1O[C@@H](O[C@@H]2[C@@H](O)[C@H](O[C@@H]3[C@@H](O)[C@@H](O)[C@H](O[C@H]4[C@H](OC(=O)[C@]56CCC(C)(C)C[C@H]5C5=CCC7[C@@]8(C)C[C@H](O)[C@H](O[C@@H]9O[C@@H](C)[C@H](O)[C@@H](O)[C@H]9O)[C@@](C)(CO)C8CC[C@@]7(C)[C@]5(C)C[C@H]6O)O[C@H](C)[C@H](O)[C@@H]4O)O[C@H]3C)OC[C@H]2O)[C@H](O)[C@H](O)[C@H]1O` (stereo partly drawn), the Potency in test [1] is 1.91 µM (active); in test [2], 0.602 µM (active).
